For some of these results: Entries with a potency or affinity are not part of this list.

Parameters in all cases: scale not given: direction of the effect not stated beside the values
Assay [1] has as its target Protein translocase subunit SecA (Escherichia coli (strain K12)) (UniProt P10408). Briefly: Assay to Identify E. coli SecA ATPase Inhibitors. Format: functional. The conditions noted are these: 30 µM.
Assay [2] deals with T1, Ubiquitin-activating enzyme e1, putative (Leishmania donovani (strain BPK282A1)) (UniProt E9BSI1).
T1 sequence (whole entry): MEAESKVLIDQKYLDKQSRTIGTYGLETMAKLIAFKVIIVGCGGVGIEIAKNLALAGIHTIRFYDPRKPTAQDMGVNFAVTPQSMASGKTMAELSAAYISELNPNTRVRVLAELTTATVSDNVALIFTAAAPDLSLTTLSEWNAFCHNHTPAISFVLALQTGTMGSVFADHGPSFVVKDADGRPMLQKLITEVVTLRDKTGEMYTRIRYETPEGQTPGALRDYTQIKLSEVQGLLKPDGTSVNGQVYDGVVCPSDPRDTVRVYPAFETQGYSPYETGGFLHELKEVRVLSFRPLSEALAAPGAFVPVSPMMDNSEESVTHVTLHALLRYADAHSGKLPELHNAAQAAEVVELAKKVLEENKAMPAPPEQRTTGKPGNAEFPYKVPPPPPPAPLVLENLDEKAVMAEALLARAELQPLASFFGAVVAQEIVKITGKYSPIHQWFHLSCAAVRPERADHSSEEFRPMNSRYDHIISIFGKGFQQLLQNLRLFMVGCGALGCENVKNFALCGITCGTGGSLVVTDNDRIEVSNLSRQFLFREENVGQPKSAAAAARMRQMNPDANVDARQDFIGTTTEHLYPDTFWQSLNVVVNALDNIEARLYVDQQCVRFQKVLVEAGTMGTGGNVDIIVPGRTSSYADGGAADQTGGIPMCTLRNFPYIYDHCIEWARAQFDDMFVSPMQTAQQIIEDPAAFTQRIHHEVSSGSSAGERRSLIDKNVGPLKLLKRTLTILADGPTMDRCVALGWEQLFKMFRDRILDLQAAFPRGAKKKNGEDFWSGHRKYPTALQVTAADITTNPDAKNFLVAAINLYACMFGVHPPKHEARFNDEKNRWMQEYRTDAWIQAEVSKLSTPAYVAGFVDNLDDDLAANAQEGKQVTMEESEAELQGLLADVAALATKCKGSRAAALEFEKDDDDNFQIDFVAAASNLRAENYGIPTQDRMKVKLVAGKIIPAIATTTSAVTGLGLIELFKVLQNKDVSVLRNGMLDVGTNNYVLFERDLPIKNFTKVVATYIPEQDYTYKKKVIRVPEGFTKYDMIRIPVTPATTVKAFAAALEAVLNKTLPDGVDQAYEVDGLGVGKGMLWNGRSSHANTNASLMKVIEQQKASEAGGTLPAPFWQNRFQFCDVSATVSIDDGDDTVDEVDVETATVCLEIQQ
Briefly: Leishmania donovani Ubiquitin Activating Enzyme (LdE1). It is filed as functional. Particulars: 30 µM.

Assay [3] deals with AMP-activated protein kinase, AMPK (Homo sapiens) (UniProt P54646+O43741+P54619+Q9UGJ0+Q9Y478+Q13131+Q9UGI9). Briefly: AMP-dependent Kinase enzyme assay. An in vitro enzyme assay that detects ADP turnover that is directly proportional to AMPK activity. This uses naive AMPK that is activated during the assay with MK-8722. Format: functional. The conditions noted are these: 30 µM.

For assay [4], the target named is Sialic acid-binding Ig-like lectin 9 (Homo sapiens) (UniProt Q9Y336). Description: Hs-Siglec9 ALPHAscreen SOP 20170721. Particulars: 10 µM. In general terms: Bead proximity is the source of the signal in Alpha formats.
Sialic acid-binding Ig-like lectin 9 (Homo sapiens), sequence (Q9Y336 whole entry): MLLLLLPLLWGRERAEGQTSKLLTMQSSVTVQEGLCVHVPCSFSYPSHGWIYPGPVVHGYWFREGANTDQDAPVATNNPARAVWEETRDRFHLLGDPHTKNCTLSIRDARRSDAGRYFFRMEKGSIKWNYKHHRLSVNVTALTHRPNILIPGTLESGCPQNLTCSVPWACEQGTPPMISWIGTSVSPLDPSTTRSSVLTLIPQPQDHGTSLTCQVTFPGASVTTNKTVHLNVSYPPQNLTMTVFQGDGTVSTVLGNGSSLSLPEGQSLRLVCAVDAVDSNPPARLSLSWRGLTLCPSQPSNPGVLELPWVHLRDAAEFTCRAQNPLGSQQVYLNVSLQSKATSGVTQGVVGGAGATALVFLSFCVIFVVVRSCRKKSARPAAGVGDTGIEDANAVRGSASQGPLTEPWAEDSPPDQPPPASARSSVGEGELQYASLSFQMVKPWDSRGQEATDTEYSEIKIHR
A further assay relates to Trypanosoma cruzi. Briefly: Trypanosoma cruzi phosphomannomutase and mannose-1-phosphate guanylyltransferase assay. It is filed as functional. The conditions noted are these: 10 µM.
The target of assay [5] is T2, Arginase-2, mitochondrial (Homo sapiens) (UniProt P78540).
T2 sequence (whole entry): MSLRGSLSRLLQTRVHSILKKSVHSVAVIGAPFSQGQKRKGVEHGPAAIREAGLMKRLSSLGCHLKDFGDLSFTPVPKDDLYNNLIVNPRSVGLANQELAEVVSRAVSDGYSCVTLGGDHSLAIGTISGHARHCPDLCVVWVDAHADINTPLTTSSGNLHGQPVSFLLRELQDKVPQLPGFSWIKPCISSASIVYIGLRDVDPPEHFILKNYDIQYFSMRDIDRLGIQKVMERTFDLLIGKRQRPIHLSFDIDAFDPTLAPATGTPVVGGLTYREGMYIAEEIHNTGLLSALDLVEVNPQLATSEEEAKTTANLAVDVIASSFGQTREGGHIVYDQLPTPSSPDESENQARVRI
Description: in vitro enzyme assay to detect the production of urea directly proportional to the activity of Arginase II. Note: in the data most compounds retested in dose-response had high values. Format: functional. The conditions noted are these: 33.3 µM.

The target of assay [6] is T3, Proteasome subunit beta (Trypanosoma cruzi) (UniProt O96673).
T3 sequence (whole entry): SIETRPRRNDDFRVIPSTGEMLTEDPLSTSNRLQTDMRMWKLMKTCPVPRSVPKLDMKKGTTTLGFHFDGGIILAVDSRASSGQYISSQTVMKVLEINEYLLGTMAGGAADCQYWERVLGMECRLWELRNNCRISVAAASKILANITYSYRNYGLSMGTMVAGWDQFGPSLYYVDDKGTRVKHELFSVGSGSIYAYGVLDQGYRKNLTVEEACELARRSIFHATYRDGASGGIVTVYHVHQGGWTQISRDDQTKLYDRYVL
Description: Trypanosoma cruzi proteasome chymotrypsin-like activity (TcProtChymo) assay. Note: in the data most compounds retested in dose-response had high values. Format: functional. The conditions noted are these: 9.37 µM.

The next assay is filed under the species Homo sapiens. Briefly: To identify inhibition of the IFN signalling (Jak-Stat) pathway via expression of an eGFP reporter gene under the control of an IFN-stimulated response element (ISRE) containing MxA promoter. Particulars: 30 µM. It is filed as functional. For orientation: In a reporter assay the amount or activity of a reporter protein is the signal.

Assay [7] addresses T4, Tyrosyl-tRNA synthetase, putative (Trypanosoma cruzi (strain CL Brener)) (UniProt Q4DSP6).
T4 sequence (whole entry): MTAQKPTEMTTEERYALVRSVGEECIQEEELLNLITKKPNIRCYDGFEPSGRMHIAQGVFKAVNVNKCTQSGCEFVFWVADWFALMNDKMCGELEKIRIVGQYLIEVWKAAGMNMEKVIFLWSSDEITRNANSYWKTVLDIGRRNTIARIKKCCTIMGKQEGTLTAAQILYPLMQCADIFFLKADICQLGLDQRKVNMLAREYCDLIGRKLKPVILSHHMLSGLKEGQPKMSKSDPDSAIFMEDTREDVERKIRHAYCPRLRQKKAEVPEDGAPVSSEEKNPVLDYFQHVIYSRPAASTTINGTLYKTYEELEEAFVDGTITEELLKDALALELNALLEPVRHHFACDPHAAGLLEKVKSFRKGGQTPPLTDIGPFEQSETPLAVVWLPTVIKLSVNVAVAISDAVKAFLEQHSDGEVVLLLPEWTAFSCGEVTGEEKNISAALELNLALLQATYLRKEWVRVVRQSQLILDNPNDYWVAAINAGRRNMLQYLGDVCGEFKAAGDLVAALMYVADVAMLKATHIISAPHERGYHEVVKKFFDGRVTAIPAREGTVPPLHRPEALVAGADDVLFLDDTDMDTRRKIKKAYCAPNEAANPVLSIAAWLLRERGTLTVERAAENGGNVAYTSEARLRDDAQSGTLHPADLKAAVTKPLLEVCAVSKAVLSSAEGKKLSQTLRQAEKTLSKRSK
Briefly: Trypanosoma cruzi tyrosyl tRNA synthetase (TcYRS) _High Tyrosine SOP. Note: in the data most compounds retested in dose-response had high values. Format: functional. Particulars: 30 µM.

For assay [8], the target named is T4, Tyrosyl-tRNA synthetase, putative (Trypanosoma cruzi (strain CL Brener)). Briefly: Trypanosoma cruzi tyrosyl tRNA synthetase (TcYRS) SOP. Format: functional. Particulars: 30 µM.
The target of assay [9] is Chromo domain-containing protein 1 (Saccharomyces cerevisiae (strain ATCC 204508 / S288c) (Baker's yeast)) (UniProt P32657). Briefly: ScCHD-1 Enzyme Inhibition Assay. Note: in the data most compounds retested in dose-response had high values. Format: functional. Particulars: 30 µM.
Chromo domain-containing protein 1 (Saccharomyces cerevisiae (strain ATCC 204508 / S288c) (Baker's yeast)), sequence (P32657 whole entry, the tested form may be a part): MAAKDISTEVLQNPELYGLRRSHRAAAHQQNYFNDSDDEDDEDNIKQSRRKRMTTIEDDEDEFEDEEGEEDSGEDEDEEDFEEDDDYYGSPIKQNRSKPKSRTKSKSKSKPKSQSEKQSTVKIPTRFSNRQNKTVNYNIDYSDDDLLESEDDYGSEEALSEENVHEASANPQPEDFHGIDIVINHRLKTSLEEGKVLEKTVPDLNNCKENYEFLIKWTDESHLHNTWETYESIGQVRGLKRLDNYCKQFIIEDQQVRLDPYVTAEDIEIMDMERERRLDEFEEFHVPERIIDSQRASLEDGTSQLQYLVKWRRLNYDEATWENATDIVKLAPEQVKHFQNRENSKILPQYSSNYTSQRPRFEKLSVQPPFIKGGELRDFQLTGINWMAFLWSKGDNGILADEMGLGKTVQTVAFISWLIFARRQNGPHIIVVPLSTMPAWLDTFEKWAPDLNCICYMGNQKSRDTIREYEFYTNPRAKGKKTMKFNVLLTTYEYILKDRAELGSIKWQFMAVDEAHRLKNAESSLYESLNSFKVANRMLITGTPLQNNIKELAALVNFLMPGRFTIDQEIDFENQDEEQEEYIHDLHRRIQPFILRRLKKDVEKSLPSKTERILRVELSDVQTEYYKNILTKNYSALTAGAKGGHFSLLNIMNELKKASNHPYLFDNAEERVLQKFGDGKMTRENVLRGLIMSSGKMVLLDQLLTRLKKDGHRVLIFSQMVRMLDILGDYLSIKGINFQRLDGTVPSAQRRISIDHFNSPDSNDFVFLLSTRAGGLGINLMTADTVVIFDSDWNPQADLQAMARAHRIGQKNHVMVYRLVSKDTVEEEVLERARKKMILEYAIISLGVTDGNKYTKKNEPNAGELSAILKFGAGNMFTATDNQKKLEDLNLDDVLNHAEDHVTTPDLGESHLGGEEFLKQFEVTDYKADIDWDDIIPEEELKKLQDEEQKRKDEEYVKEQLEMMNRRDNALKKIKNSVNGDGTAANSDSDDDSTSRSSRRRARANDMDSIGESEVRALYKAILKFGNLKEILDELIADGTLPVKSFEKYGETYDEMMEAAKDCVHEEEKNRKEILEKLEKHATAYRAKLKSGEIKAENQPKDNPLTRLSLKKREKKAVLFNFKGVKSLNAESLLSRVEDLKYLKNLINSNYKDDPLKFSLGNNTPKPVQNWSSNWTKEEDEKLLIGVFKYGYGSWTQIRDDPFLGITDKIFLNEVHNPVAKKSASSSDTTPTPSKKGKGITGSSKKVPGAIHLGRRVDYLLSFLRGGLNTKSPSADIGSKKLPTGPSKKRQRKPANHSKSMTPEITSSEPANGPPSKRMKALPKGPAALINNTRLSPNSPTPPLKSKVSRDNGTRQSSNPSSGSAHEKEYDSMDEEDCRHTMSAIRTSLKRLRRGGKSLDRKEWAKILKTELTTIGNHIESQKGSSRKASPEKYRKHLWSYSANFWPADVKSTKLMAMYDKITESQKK

Protein translocase subunit SecA (Escherichia coli (strain K12)), sequence (P10408 whole entry): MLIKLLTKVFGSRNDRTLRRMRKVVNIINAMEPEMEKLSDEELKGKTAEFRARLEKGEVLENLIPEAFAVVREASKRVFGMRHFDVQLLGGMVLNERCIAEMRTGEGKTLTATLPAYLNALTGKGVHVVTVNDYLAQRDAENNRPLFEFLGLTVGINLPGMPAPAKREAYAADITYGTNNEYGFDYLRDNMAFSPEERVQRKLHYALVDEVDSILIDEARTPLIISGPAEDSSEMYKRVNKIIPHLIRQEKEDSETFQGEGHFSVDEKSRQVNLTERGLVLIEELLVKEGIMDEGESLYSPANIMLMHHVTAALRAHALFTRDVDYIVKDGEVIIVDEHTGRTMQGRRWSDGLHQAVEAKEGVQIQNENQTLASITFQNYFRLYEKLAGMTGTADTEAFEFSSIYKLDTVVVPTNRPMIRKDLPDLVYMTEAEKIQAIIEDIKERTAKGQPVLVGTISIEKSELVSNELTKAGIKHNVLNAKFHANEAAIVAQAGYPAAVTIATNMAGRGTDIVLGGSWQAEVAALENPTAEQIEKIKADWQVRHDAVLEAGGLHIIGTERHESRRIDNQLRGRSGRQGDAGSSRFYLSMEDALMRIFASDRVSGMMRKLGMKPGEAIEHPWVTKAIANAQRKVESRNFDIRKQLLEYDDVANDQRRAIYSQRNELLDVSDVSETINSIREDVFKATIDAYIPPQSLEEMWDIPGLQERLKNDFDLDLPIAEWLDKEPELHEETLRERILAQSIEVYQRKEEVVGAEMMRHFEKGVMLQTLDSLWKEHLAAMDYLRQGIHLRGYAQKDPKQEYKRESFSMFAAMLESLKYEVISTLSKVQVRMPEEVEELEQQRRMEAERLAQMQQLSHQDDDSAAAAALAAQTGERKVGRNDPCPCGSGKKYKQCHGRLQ

Consider `O=C(c1ccc(Cl)c(Cl)c1)N1CCCC(n2cncn2)C1` (stereo unspecified), for which the Percent Effect in [1] is -0.919%; in assay [2], 2.7%; in assay [3] it was -3.55%; in [4], 0.213%; in the assay on Trypanosoma cruzi, -2.14%; in assay [5], 6.47%. Besides, the Percent Effect in assay [6] is -7%; in the assay listed under Homo sapiens, 6.82%; in assay [7] it was 3.96%; in assay [8], 3.66%; in assay [9], 7.67%.
With `CCn1ncc2c1C(COCC1CC1)CN(S(=O)(=O)N(C)C)C2` (stereo unspecified), the Percent Effect in assay [1] was 0.0926%; in [2], 19.2%; in assay [3], -8.78%; in assay [4], 10.2%; with Trypanosoma cruzi, 2.78%; in [5] it was -0.798%. For the same compound, the Percent Effect in assay [6] was 10.4%; in the assay filed under Homo sapiens, 9.33%; in assay [7] it was 9.38%; in assay [8], 18.5%; in assay [9] it was -8.61%.
Turning to `CCN1CCN(C2CCN(Cc3noc(C)n3)CC2)C1=O`, the Percent Effect in assay [1] is -5.08%; in assay [2] it was 25.3%; in assay [3], -3.66%; in assay [4], -5.18%; in the assay on Trypanosoma cruzi it was 1.98%; in [5], 0.38%. Also, the Percent Effect in assay [6] was 5.16%; in the assay listed under Homo sapiens, -0.161%; in assay [7], 7.39%; in assay [8] it was 21.5%; in [9] it was -6.23%.
Consider `CC(OCC(F)(F)F)C(=O)N1CCN(S(C)(=O)=O)CC1` (stereo unspecified), for which the Percent Effect in assay [1] is -3.82%; in assay [2], 8.22%; in assay [3] it was 1.32%; in [4] it was -5.16%; with Trypanosoma cruzi, -3.92%; in [5], 1.36%. The Percent Effect was 9.05% in assay [6]; 17.4% in the assay filed under Homo sapiens; 6.45% in assay [7]; 15% in assay [8]; -6.7% in [9].
With `COc1ccc(Oc2cncc(C3CCCN3C(C)=O)n2)cc1` (stereo unspecified), the Percent Effect in assay [1] was -0.946%; in assay [2], 12.2%; in assay [3] it was 4.91%; in assay [4], -7.65%; with Trypanosoma cruzi it was -3.56%; in assay [5], 0.696%. The Percent Effect was 9.36% in assay [6]; 15.2% in the assay filed under Homo sapiens; 0% in assay [7]; 3.9% in assay [8]; -11.7% in assay [9].
As for `COc1ccc(C2CCCCCN2S(=O)(=O)N(C)C)cc1` (stereo unspecified), the Percent Effect is -0.837% in assay [1]; 12.5% in assay [2]; -11.6% in [3]; 10.4% in [4]; -0.291% in the assay on Trypanosoma cruzi; 18.1% in assay [5]. The Percent Effect is 12.5% in assay [6]; 6.25% in the assay listed under Homo sapiens; 2.1% in [7]; 5.13% in assay [8]; -3.74% in [9].
As for `O=C(Cc1ccc2c(c1)OCCO2)N1CCCC(n2cccn2)C1` (stereo unspecified), the Percent Effect is 2.92% in [1]; 2.6% in [2]; 13.7% in assay [3]; -3.29% in assay [4]; 1.08% in the assay with Trypanosoma cruzi; 2.74% in assay [5]. Moreover, the Percent Effect in assay [6] is 3.15%; in the assay filed under Homo sapiens it was 22.6%; in assay [7] it was -7.62%; in [8], -2.35%; in assay [9] it was -15%.
Turning to `CN(C)C(=O)c1cccc(NC(=O)N(CCO)Cc2ccsc2)c1`, the Percent Effect was -0.273% in assay [1]; 9.72% in assay [2]; -9.76% in [3]; 7.88% in assay [4]; 3.79% in the assay on Trypanosoma cruzi; 11% in assay [5]. The Percent Effect is 11.8% in assay [6]; -1.39% in the assay filed under Homo sapiens; 5.26% in assay [7]; 12.8% in [8]; -3.15% in assay [9].
Regarding `O=C(c1cc(Cl)c2c(c1)OCO2)N1CCN(c2nccs2)CC1`, the Percent Effect in assay [1] was -3.24%; in assay [2] it was 11%; in [3], -2.85%; in [4], 1.89%; in the assay on Trypanosoma cruzi it was 2.55%; in [5] it was 3.18%. Further, the Percent Effect in assay [6] is 7.45%; in the assay filed under Homo sapiens it was 3.79%; in assay [7], 7.53%; in assay [8], 15%; in assay [9] it was -3.25%.
Turning to `CCOc1ccc(Cl)cc1CNCCCn1ccnc1`, the Percent Effect in assay [1] is -0.524%; in assay [2], 6.67%; in assay [3] it was 7.15%; in assay [4], -7.03%; in the assay with Trypanosoma cruzi, -5.5%; in assay [5], -9.68%. Also, the Percent Effect in assay [6] was 19%; in the assay listed under Homo sapiens it was 11%; in [7] it was -2.12%; in [8], 5.13%; in [9] it was -11.2%.
In the case of `COCCn1cc2c(n1)C(CNCc1ccc(F)cc1)OCC2` (stereo unspecified), the Percent Effect is -5.93% in [1]; 8.11% in assay [2]; -0.136% in [3]; -5.65% in assay [4]; -0.195% in the assay with Trypanosoma cruzi; 5.42% in assay [5]. The Percent Effect in assay [6] was 16.8%; in the assay filed under Homo sapiens, -4.69%; in [7], 11.9%; in [8], 11%; in assay [9] it was -6.25%.

The record behind these values is ChEMBL document CHEMBL3988442, “University of Dundee, Small-Polar-MMV Screening Library” (2021).
